A selection: hits, their analogues and other compounds. The true share with any hit is near 1.4%.
TCR act: activates T cell receptor signaling; primary human leukocytes, anti-CD3, IL-2 HTRF, 48 h; Potency, µM (doses to about 9.22 µM), actives largely listed as activators; 330,000 tested, under 10 active; AID 504894
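Compounds are tested in HTS on primary human leukocytes co-incubated with a-CD3 beads for 48 hr. IL-2 output is measured by time-resolved FRET.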
IL-2 act: IL-2 activation | AID 652025 | IL-2 activation reporter assay, cell-based qHTS; stimulated with anti-CD3/CD4/CD28 beads; in transgenic mouse T cells | 0.065% of 360,000 active | activation, % (series mostly up to about 46 µM); in the data active = activation above about 50%; inconclusive = mostly about 30% to 49%
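Screening format: compound pinned onto unstimulated transgenic mouse T cells, 60 min incubation, then anti-CD3/anti-CD4/anti-CD28 bead stimulation for 18 hours at 37 degrees C, followed by EGFP and DsRed detection.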
p53 reactivation: re-activators of mutant p53. H1299 p53-A138V BP100-luciferase reporter, luminescence, 24 h. Potency, µM (doses to about 92.2 µM), usual class: activators. 0.063% of 320,000 active; also: nearly all actives have a fitted effect of over 45% in size
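H1299 (p53-null), stable ts p53-A138V + BP100-Luc; 1000 cells/well, Opti-MEM/10% FBS; cpd 4 pt, 1:5; 24 h, 37 deg C, 5% CO2; detection reagent 10 min RT; luminescence.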
uPA surface inh: inhibitors of cell surface uPA generation; 0.31% of 330,000 active; cell surface uPA generation assay, qHTS; AID 540303; Potency, µM (top dose mostly 38.3 µM), actives largely listed as inhibitors; active = well fitted inhibition curve with a large enough effect; inconclusive = small, poorly fitted or top-dose-only effect; inactive = no such curve, though single readings can be large or run the other way; tested in mouse RAW 264.7 cells; also: nearly all actives have a fitted effect of over 55% in size
BRCA1 expr act: BRCA1 expression activation; MCF7-BRCA1-FFLuc reporter, luminescence, 48 h; response scale: scaled: vehicle 0%, 10 µM genistein 100%; Potency, µM (doses to about 46.1 µM), hits mostly activators; 1.1% of 380,000 active; AID 624202; also: nearly all actives have a fitted effect of over 80% in size
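MCF7-BRCA1-FFLuc cells, 2000/well in phenol-red-free MEM, attached 2 h then treated 48 h at 37 C. Luciferase luminescence read 15 min after reagent; normalized to genistein maximum activation (10microM) and DMSO, concentration-response fitted.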
Each line names hits and unclear results; the compound was inactive in the other large screens. Unless noted, calls follow the shape of the dose curve; as a rule, active = well fitted curve in the direction sought with a large enough effect; inconclusive = small, poorly fitted or top-dose-only effect, or another doubt; inactive = no such curve, though single readings can be large; an effect the other way counts as inactive or inconclusive.

CC1=C(C(=O)Nc2ccccc2)C(c2ccncc2)n2nc(SCc3ccccc3Cl)nc2N1 (centres undefined)	none (no result: TCR act, IL-2 act, p53 reactivation, uPA surface inh)
COc1cccc(C(=O)OCC(=O)NC23CC4CC(CC(C4)C2)C3)c1	none
Cn1c(=O)n(CCOc2ccccc2Cl)c2ccccc21	p53 reactivation inconclusive, BRCA1 expr act 5.01µM
CCOc1ccc(NC(=O)Cn2c(=O)n(CCc3ccccc3)c(=O)c3c4c(sc32)CN(C(C)=O)CC4)cc1	none (no result: TCR act, IL-2 act, p53 reactivation, uPA surface inh)
Cc1cccnc1NC(=O)c1ccc(OCC2CCCO2)cc1 (centres undefined)	none (no result: TCR act)
Cc1ccc(N/N=C(\C#N)C(=N)N2CCCCCC2)cc1	none
O=c1cc(-c2ccccc2Cl)oc2cc(O)cc(O)c12	BRCA1 expr act inconclusive
COc1cccc(OCc2ccc(Cl)cc2)c1C#N	p53 reactivation inconclusive, uPA surface inh 8.9µM, BRCA1 expr act inconclusive
Cc1ccc(CONC(=O)c2cccc(C)c2)cc1	BRCA1 expr act 8.91µM
COc1ccc(C(=O)N/N=C\c2ccoc2)cc1	BRCA1 expr act inconclusive
Cc1nc2ccc(NC(=O)CCC3CCCC3)cc2s1	p53 reactivation inconclusive, BRCA1 expr act 11.2µM
CN(CC(=O)Nc1cccc(F)c1)C(=O)CCNC(=O)c1ccc(Br)cc1	p53 reactivation inconclusive
CCOC(=O)C1CCN(C(=O)c2cc3c(C)cc(C)cc3[nH]2)CC1	p53 reactivation inconclusive
COc1ccccc1C1NC(=O)c2n[nH]c(-c3cccs3)c21 (centres undefined)	none (no result: TCR act, IL-2 act, p53 reactivation, uPA surface inh)
Cc1cc2oc(=O)cc(CN(C)Cc3cccc(F)c3)c2cc1C	BRCA1 expr act 11µM
Cc1ccc(NC(=O)C2CCCN(S(=O)(=O)c3c(C)n[nH]c3C)C2)cc1C (centres undefined)	none (no result: TCR act, IL-2 act, p53 reactivation, uPA surface inh)
Nc1ccc(O)c2c(=O)cc(-c3ccccc3Cl)oc12	BRCA1 expr act 2.8µM
CCN(CC)c1ccc2cc(-c3nnc(-c4ccccc4)o3)c(=O)oc2c1	p53 reactivation inconclusive, BRCA1 expr act 1.4µM
Cc1ccc(Sc2ncccc2[N+](=O)[O-])cc1	none
O=C(NCCc1ccccc1)c1ccc(Cl)c([N+](=O)[O-])c1	BRCA1 expr act 4µM (no result: TCR act, uPA surface inh)
Nc1c(C(=O)N/N=C/c2ccc(F)cc2)oc2nc(-c3ccccc3)cc(-c3ccco3)c12	IL-2 act 230
Cn1c(=NC(=O)CS(=O)(=O)c2ccccc2)sc2cc(F)ccc21	BRCA1 expr act 5µM (no result: TCR act, p53 reactivation, uPA surface inh)
COc1ccc(NC(=O)c2sc3nc(-c4cccnc4)ccc3c2N)cc1OC	IL-2 act 94.2
COc1ccc2[nH]c(=O)c(-c3noc(-c4ccccc4)n3)cc2c1	p53 reactivation inconclusive, BRCA1 expr act 5.62µM
Cc1ccc(C)c(NC(=O)C2CCCN2S(=O)(=O)c2ccc3c(c2)CCCC(=O)N3)c1 (centres undefined)	none (no result: TCR act, IL-2 act, p53 reactivation, uPA surface inh)
CCOC(=O)c1ccc2[nH]c3c(c2c1)CCCCC3=O	BRCA1 expr act 3.98µM
CCc1ccccc1NC(=O)CSc1nc2ncccc2o1	none (no result: TCR act, IL-2 act, p53 reactivation, uPA surface inh)
Nc1c(C(=O)N2CCCC2)sc2nc(-c3ccccc3)ccc12	BRCA1 expr act 5.62µM
Cc1ccc(C(=O)Nc2ccc3ccccc3c2)cc1	none
O=C(CSc1nc2cc(Cl)ccc2o1)N1CCOCC1	none
CCOc1ccc(N/C(C)=C/C(=O)c2ccc3c(c2)OCCO3)cc1	BRCA1 expr act 4.5µM
COc1ccc(N/N=C(\C#N)C(=N)N2CCCCC2)cc1	uPA surface inh inconclusive, BRCA1 expr act 7.94µM
Cc1ccc(NC(=O)CN2CCSc3ccc(S(=O)(=O)N4CCCC4)cc32)cc1	none (no result: TCR act, IL-2 act, p53 reactivation, uPA surface inh)
Cc1ccc(NC(=O)C2CCC(CNS(=O)(=O)c3ccc4c(c3)CCCC(=O)N4)CC2)c(C)c1 (centres undefined)	none (no result: TCR act, IL-2 act, p53 reactivation, uPA surface inh)
CCOc1ccc(C(=O)N(CC)CC(=O)Nc2ccc3c(c2)OCCO3)cc1	p53 reactivation inconclusive, BRCA1 expr act inconclusive (no result: TCR act)
N/C(=N\OC(=O)CCC1CCCC1)c1ccccn1	p53 reactivation inconclusive, BRCA1 expr act 7.08µM
CC(C)C(=O)Nc1nc2c(ncn2[C@H]2CC(O)[C@@H](CO)O2)c(=O)[nH]1 (some centres undefined)	none (no result: TCR act, IL-2 act, p53 reactivation, uPA surface inh)
CCOc1ccc(-n2c(C)cc(/C=C3/C(=N)N4C(=NC3=O)SN=C4S(C)(=O)=O)c2C)cc1	none
COc1ccc(C(=O)Cc2nnc(C)s2)c(OC)c1	BRCA1 expr act 11µM
O=C1C(=Cc2ccccn2)CCc2ccccc21	none (no result: TCR act, p53 reactivation, uPA surface inh)
COc1ccc(N(C(=O)CCl)C(C(=O)NCCc2ccccc2)c2cccs2)cc1Cl (centres undefined)	uPA surface inh 4µM
COc1cc(/C=c2\sc3n(c2=O)CCCN=3)ccc1O	p53 reactivation inconclusive
CC(NC(=O)c1ccc2c(c1)N(Cc1ccc(Cl)cc1)C(=O)c1ccccc1S2=O)c1ccccc1 (centres undefined)	none (no result: TCR act, IL-2 act, p53 reactivation, uPA surface inh)
COc1cccc(C(=O)Nc2cccc(-c3ccc(N4CCOCC4)nn3)c2)c1	uPA surface inh 10µM
